Consider 6 molecules from PubChem BioAssay (Tox21).

Inconclusive results are not listed. Unmarked numbers belong to inactive results. Active and inactive are the calls of the source. Calls come from the whole dose curve; as a rule, active = well fitted curve in the direction sought with a large enough effect in the repeat runs; inconclusive = weak or mixed curves; inactive = no such curve, though single readings can be large; an effect the other way counts as inactive or inconclusive.

Assay [1] can be described thus: qHTS RealTime-Glo MT Cell Viability Assay in HepG2 cells - 40 hour (AID 1224870). Note: nearly all actives have a fitted effect of over 50% in size. The essentials:
(§1)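 HepG2 cells mixed with RealTime-Glo MT reagents (NanoLuc plus cell-permeant prosubstrate) were seeded at 600 cells/well, incubated 5 h at 37 C/5% CO2, then pinned with compounds in DMSO; nonlytic luminescence tracked viability during 40 h treatment.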

Assay [2] in a line: qHTS RealTime-Glo MT Cell Viability Assay in HEK293 cells - 16 hour (AID 1224872). Note: top concentration of the series differs between compounds; nearly all actives have a fitted effect of over 50% in size. A digest of the protocol:
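Cells + reagent dispensed (600 cells/well, HEK293) → 5 h at 37 C/5% CO2 → 23 nL compound in DMSO pinned → 40 h at 37 C → luminescence read at 0, 8, 16, 24, 32, 40 h.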
(In general: In qHTS, concentration-response curves come from the screen itself.)

A short description of assay [3]: qHTS RealTime-Glo MT Cell Viability Assay in HepG2 cells - 8 hour (AID 1224873). Note: nearly all actives have a fitted effect of over 55% in size. The essentials: as §1
The nature of assay [4]: qHTS RealTime-Glo MT Cell Viability Assay in HEK293 cells - 40 hour (AID 1224874). Note: nearly all actives have a fitted effect of over 50% in size. To be noted: RealTime-Glo luminescence; max response: active compounds read low. The essentials: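 Luminescence, which tracks viable cell number through reduction of the prosubstrate to a NanoLuc substrate, was read over continuous 37 C culture. Cells (600/well) were premixed with reagent and rested 5 h before 23 nL of compound in DMSO was pinned.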

A short description of assay [5]: A CellTox Green Cytotoxicity Assay to monitor cytotoxicity in HepG2 cells - 16 hour (AID 1224876). Note: nearly all actives have a fitted effect of over 45% in size. A digest of the protocol:
(§2)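 Real-time cytotoxicity: fluorescence of a cell-impermeant cyanine dye binding DNA of dead HepG2 cells, measured repeatedly (0–40 h) during compound exposure at 37 C. Cells seeded 600/well with reagent, dosed after 5 h.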

Assay [6] can be described thus: qHTS RealTime-Glo MT Cell Viability Assay in HepG2 cells - 32 hour (AID 1224877). Note: nearly all actives have a fitted effect of over 55% in size. The essentials:
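Real-time, nonlytic viability: 600 HepG2 cells/well mixed with NanoLuc enzyme plus prosubstrate; 5 h settle, compound (DMSO) added by pintool; luminescence monitored over 40 h at 37 C.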

The nature of assay [7]: A CellTox Green Cytotoxicity Assay to monitor cytotoxicity in HepG2 cells - 24 hour (AID 1224878). Note: nearly all actives have a fitted effect of over 45% in size. The essentials:
as §2

A short description of assay [8]: A CellTox Green Cytotoxicity Assay to monitor cytotoxicity in HepG2 cells - 40 hour (AID 1224879). Note: nearly all actives have a fitted effect of over 40% in size. A digest of the protocol:
as §2

Assay [9] in a line: A CellTox Green Cytotoxicity Assay to monitor cytotoxicity in HEK293 cells - 24 hour (AID 1224875). Note: nearly all actives have a fitted effect of over 45% in size. Note: potency is the fitted concentration of half-maximal effect. A digest of the protocol:
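Fluorescence from a DNA-binding dye excluded by viable cells was measured repeatedly in the same HEK293 wells (600 cells/well) during continuous compound exposure at 37 C. Each assay gives one read point: 0, 8, 16, 24, 32 or 40 h.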
% is set by controls: 0 for no effect and ±100 for the full control effect.

`O=C(O)c1ccccc1S`: the Potency entry in assay [1], in assay [2], in assay [5], in assay [6], in assay [7] and in assay [8] was “inactive” throughout. The molecule was classed as inactive in [3]. In addition, the max response in [4] was -0.793%.
As to `NC(=O)CCCCC1CCSS1` (stereo unspecified), the Potency result in [1], in assay [2], in assay [9], in [6], in assay [7] and in [8] was “inactive” each time. The molecule was classed as inactive in [3]. Besides, in assay [4], the max response was 4.59%.
Take `O=C1OC(=O)c2cc([N+](=O)[O-])ccc21`: the Potency entry in [1], in assay [2], in assay [9], in assay [5], in assay [6] and in assay [8] was “inactive” throughout. In [3], the result was inactive. Moreover, the max response in assay [4] was 13%.
Consider `O=C(O)Cc1cc(I)c(Oc2cc(I)c(O)c(I)c2)c(I)c1`, for which the Potency result in assay [1], in [2], in assay [5], in [6], in assay [7] and in assay [8] was “inactive” throughout. Further, the result in [3] was inactive. The max response in [4] is 1.65%.
For `CC(C)c1cccc(C(C)C)c1N`, the Potency result in assay [1] and in assay [6] was “inactive” throughout. In addition, in assay [3], the result was inactive. Moreover, the max response in assay [4] was -0.332%.
Take `NC(=O)c1ncn([C@@H]2O[C@H](CO)[C@@H](O)[C@H]2O)c1O`: the Potency entry in assay [1] and in [6] was “inactive” in each case. Further, the molecule was called inactive in assay [3]. The max response in assay [4] was 9.45%. The Potency in [9] was 19 µM (active).
